Here are results for 57 compounds from PubChem BioAssay AID504523 (Broad Institute, 2011).

As usually defined, the inhibition is the change of the read-out against control, counted positive when it falls.

In all, about 340,000 compounds went through this assay and about 490 (0.14%) were called active. Cut-off read from the data, not from the text of the source: active = inhibition above about 12%; inconclusive = no clear call, values can overlap the other calls; inactive = below about 7.3%. For the sample, actives were picked, then their nearest neighbours and some compounds at random.

Sequence of Kelch-like ECH-associated protein 1 (Homo sapiens) (Q14145 whole entry, looked up, the tested form may be a part): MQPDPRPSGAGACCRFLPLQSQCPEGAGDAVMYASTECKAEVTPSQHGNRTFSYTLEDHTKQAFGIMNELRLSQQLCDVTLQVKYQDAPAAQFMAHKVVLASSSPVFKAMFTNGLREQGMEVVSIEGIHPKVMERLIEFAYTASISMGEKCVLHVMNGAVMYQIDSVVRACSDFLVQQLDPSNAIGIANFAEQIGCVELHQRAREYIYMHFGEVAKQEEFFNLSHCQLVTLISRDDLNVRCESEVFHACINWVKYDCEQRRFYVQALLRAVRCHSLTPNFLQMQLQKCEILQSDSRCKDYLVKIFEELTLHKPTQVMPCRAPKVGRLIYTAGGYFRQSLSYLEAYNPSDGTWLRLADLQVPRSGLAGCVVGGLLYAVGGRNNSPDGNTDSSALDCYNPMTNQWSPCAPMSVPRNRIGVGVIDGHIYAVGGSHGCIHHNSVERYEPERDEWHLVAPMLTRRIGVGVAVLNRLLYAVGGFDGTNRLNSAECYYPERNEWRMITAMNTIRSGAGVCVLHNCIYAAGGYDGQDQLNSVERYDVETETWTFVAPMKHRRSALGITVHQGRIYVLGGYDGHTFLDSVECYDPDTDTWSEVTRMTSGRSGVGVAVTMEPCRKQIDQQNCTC

This experiment addresses Kelch-like ECH-associated protein 1 (Homo sapiens) (UniProt Q14145). Briefly: Keap1-Nrf2 protein-protein interaction inhibitors, primary screen, biochemical, fluorescence polarization, single point (AID 504523).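 Note: human Keap1 Kelch domain with fluorescein labeled Nrf2 9mer peptide probe; 0% = neutral control wells and 100% = peptide positive control; higher means more block of Keap1 binding to Nrf2 peptide.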 The note with it: Keap1 Kelch-Nrf2 peptide fluorescence polarization, 1536-well; at 9.4 µM; hits give high values. A general note: Polarisation of emitted light reports the rotation of a fluorescent probe.
As to `COC(=O)c1ccc(-c2noc(CN(Cc3ccccn3)CC3CCCO3)n2)cc1` (configuration not stated), the inhibition was -1.93% (inactive). Then `COc1ccc(S(=O)(=O)N2C[C@H]3CON(C)[C@H]3C[C@H]2c2cccc(Br)c2)cc1`, with -1.34% (inactive); and `COc1ccc(S(=O)(=O)n2nc(C)c(S(=O)(=O)N3CCOCC3)c2C)cc1`, with -1.09% (inactive). As for `COc1cc(/C=N/N=C(\N)c2nonc2N)cc(OC)c1OC`, the inhibition is 1.13% (inactive). For `COc1ccc(C2C(C#N)=C(N)Oc3cc(N)ccc32)cc1OC` (configuration not stated), the inhibition is -3.33% (inactive). Turning to `COC(=O)Cc1c(-c2[nH]c3ccccc3c2CC(=O)OC)[nH]c2ccccc12`, the inhibition was -0.936% (inactive). In the case of `Cc1ccc(Nc2nc(CSc3nnc(-c4ccncc4)n3-c3ccccc3C)cs2)cc1`, the inhibition is -6.12% (inactive).

As for `CC1(C)Cc2ccccc2-c2nnc(-c3cccc(O)c3)n21`, the inhibition is -0.455% (inactive).

With `CC(=O)Oc1ccc(C(C)=O)c2c1OCCO2`, the inhibition was -3% (inactive). For `CSCC[C@H](NC(=O)NCCc1ccc(F)cc1)C(=O)O` the value was 1.87% (inactive). Then `Cc1cccc(N=Nc2c(O)[nH]c3ccc(F)cc23)c1`, with 0.392% (inactive); and `Cc1nc2ccccc2n1C(=O)N1CCOCC1`, with -5.92% (inactive); and `COc1ccc(C2/C=C\CN(S(=O)(=O)c3cccs3)CC(=O)N2Cc2ccc(F)cc2)cc1` (configuration not stated), with -0.104% (inactive). For `Cc1cc(C(=O)NCCc2ccc(Cl)cc2)n(-c2ccccc2)n1`, the inhibition was -8.41% (inactive). Then `O=C1c2ccccc2S(=O)(=O)c2cc(N3CCN(c4ccccn4)CC3)ccc21`, with 3.87% (inactive). For `O=S1(=O)CC/C(=N\Nc2ccc(F)cc2)c2ccsc21` the value was 3.88% (inactive); for `O=C(CNC(=O)c1ccc(Br)o1)NCC1CCCO1` (configuration not stated), 3.4% (inactive).

As for `O=C1CC(Cc2ccccc2)C(=O)N1c1ccc(Cl)cn1` (configuration not stated), the inhibition was -0.813% (inactive). Regarding `COc1ccc(C2c3ccc(O)cc3Oc3ncn(CCCO)c(=N)c32)cc1OC` (configuration not stated), the inhibition is 28.8% (active).

On to `COc1ccc(-c2nonc2NC(=O)c2oc3ccc(F)cc3c2C)cc1OC`, for which the inhibition was 4.52% (inactive). Then `CC(C)(C)Nc1nc(-c2ccccn2)nc2ccccc12`, with -3.56% (inactive); and `O=C(C[n+]1cc(Br)cc2ccccc21)c1ccc(F)cc1`, with -7.79% (inactive). Regarding `CC1(C)CC(=O)C(N=Nc2ccc(S(=O)(=O)N3CCCCCC3)cc2)=C(O)C1`, the inhibition is 5.03% (inactive). In the case of `Oc1cccc(CCc2ccccn2)c1`, the inhibition is 1.31% (inactive). `Cc1ccc(CNC(=O)C2(C(F)(F)F)C/C(=C\Cc3ccccc3)CCCO2)o1` (configuration not stated): the inhibition was -4.24% (inactive). For `COc1ccc(C(C(=O)NC(C)(C)C)N(Cc2ccc(F)cc2)C(=O)CCC(=O)Nc2cc(C)on2)cc1` (configuration not stated), the inhibition was 6.66% (inactive). For `COc1ccc(NC(=O)CN(C)C(=O)c2n[nH]c3ccccc23)cc1` the value was 0.904% (inactive); for `Cc1nc(CN(C)C(=O)CC2C(=O)NCCN2Cc2ccc(F)cc2)cs1` (configuration not stated), -0.6% (inactive). Regarding `CC(C)(C)c1ccc(CCC2OCC(CN3CCOCC3)O2)cc1` (configuration not stated), the inhibition is 3.61% (inactive). `O=C1CCCCC1Sc1ccc(Cl)cc1[N+](=O)[O-]` (configuration not stated): the inhibition is 1.45% (inactive). For `CSCC[C@H](NC(=O)CCCn1nnc2ccccc2c1=O)C(=O)O` the value was -3.2% (inactive). Take `COCCN(C(=O)C(C)N1C(=O)c2ccccc2C1=O)c1c(N)n(CC(C)C)c(=O)[nH]c1=O` (configuration not stated): the inhibition was -8.05% (inactive).

`CC(C)(C)OC(=O)C[C@@H]1C/C=C\C[C@@H](CC(=O)N[C@@H](CO)Cc2ccccc2)C(=O)N2CCC[C@H]2COC1=O`: the inhibition was 5.12% (inactive). In the case of `O=C(NCCOCc1ccc(Cl)cc1)c1ncn[nH]1`, the inhibition was 18.3% (active). For `O=C(Cc1ccc(Cl)cc1)NCc1nc(-c2ccccc2)no1` the value was -0.917% (inactive); for `CCCc1cc(-c2n[nH]c(=S)n2Cc2ccccc2)cs1`, -5.54% (inactive).

With `O=S(=O)(c1ccc(Br)cc1)c1nc(-c2ccccc2)oc1N1CCOCC1`, the inhibition is -9.08% (inactive).

With `COc1ccc(CCNC(=O)COC(=O)Cc2cccc(F)c2)cc1`, the inhibition was -1.56% (inactive).

For `CCCC1OC23CCCCC2C(C#N)(C#N)C1(C#N)C(=N)O3` (configuration not stated), the inhibition was 20.6% (active).

Take `COc1ccc(CNCCCO)cc1OC`: the inhibition is -3.09% (inactive). Then `Cc1ccc(OC(=O)c2cncc(Br)c2)c(C)c1`, with 5.58% (inactive); and `O=c1cnnc(Nc2ccccc2F)[nH]1`, with -0.638% (inactive). Then `COc1cccc(CC(=O)N2CCCC(CCC(=O)N3CCN(c4ccccn4)CC3)C2)c1` (configuration not stated), with 2.29% (inactive); and `COc1cc(OC)c(S(=O)(=O)Nc2ccccc2C(=O)O)cc1S(=O)(=O)Nc1ccccc1C(=O)O`, with 15.6% (active); and `COc1ccccc1NC(=O)CCN1CCN(c2ccc(Cl)cc2)CC1`, with 2.69% (inactive).

As for `CCOC(=O)c1c(C)n(C)c2ccc(OC)c(NC(=O)CN3CCC4(CC3)OCCO4)c12`, the inhibition is -2.53% (inactive).

As for `O=C(NC(=O)N1CCSCC1)c1c(Cl)cccc1Cl`, the inhibition is -0.262% (inactive). For `CC(O)c1ccc(OCCN(C)c2ccccn2)cc1` (configuration not stated) the value was 2.21% (inactive); for `CCCN(CCC)C(=O)C1c2ccccc2Oc2ccccc21`, 56.3% (active); for `O=C(CCNc1n[nH]c(=O)[nH]c1=O)N/N=C\c1ccc(Br)cc1`, -2.4% (inactive). Then `O=S(=O)(Nc1ccccc1)c1ccc(NS(=O)(=O)c2cccs2)cc1`, with -1.45% (inactive); and `CC[C@H]1OC(=O)[C@H](C)[C@@H](O[C@H]2C[C@@](C)(OC)[C@@H](O)[C@H](C)O2)[C@H](C)[C@@H](O[C@@H]2O[C@H](C)C[C@H](N(C)C)[C@H]2O)[C@](C)(O)C[C@@H](C)[C@@H]2N[C@@H](COCCOC)O[C@H]([C@H]2C)[C@]1(C)O`, with 1.21% (inactive).

For `CSCCC(NC(=O)COc1ccccc1)C(=O)N1CCN(c2cccc(C(F)(F)F)c2)CC1` (configuration not stated), the inhibition is 1.75% (inactive).

In the case of `Oc1ccc2ccc3cccc[n+]3c2c1`, the inhibition was 128% (active). For `Clc1ccc2c(c1)C1=C(C(c3ccncc3)O2)C(c2ccc(Br)cc2)n2ncnc2N1` (configuration not stated) the value was -2.67% (inactive). Consider `CC1=NNC(=O)C1CC(=O)N/N=C/c1ccncc1` (configuration not stated), for which the inhibition was 2.78% (inactive).

As for `O=C(CNCc1ccco1)Nc1cc(S(=O)(=O)N2CCOCC2)ccc1N1CCCC1`, the inhibition is -2.82% (inactive).
